In the library only some 1.5% were active in any assay of this set; here they are far more common.
TrxR1 substrate: is turned over as a substrate by rat TrxR1; 0.01% of 390,000 active; Potency, µM (titrated, usually from 114 µM), inactives show top-dose activity change, negative = substrate turnover; AID 588456; purified TrxR1 substrate turnover, NADPH consumption readout; further: potency means the concentration at half of the fitted maximal effect; nearly all actives have a fitted effect of over 50% in size
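Rat TrxR1, dispensed at 90 nM, was prereduced with 400 uM NADPH (final) for 5 min at ~22 deg C, then incubated with compound 15 min before 400 uM selenite. A first-read NADPH fluorescence drop versus no-compound background flagged substrates.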
USP1 inh: blocks the human USP1/UAF1 deubiquitinase complex | recombinant USP1/UAF1, Ub-Rhodamine cleavage fluorescence | Potency, µM (highest dose often 57.1 µM), for the others: at the top dose activity change, negative = inhibition, hits mostly inhibitors | 0.23% of 390,000 active | AID 743255; further: potency means the concentration at half of the fitted maximal effect; nearly all actives have a fitted effect of over 60% in size
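USP1/UAF1 complex (1 nM) preincubated 15 min at room temperature with compound, then Ub-Rho substrate (150 nM final) added. Kinetic fluorescence at 480/540 nm over 6 reads at 60 s intervals; 50 mM HEPES pH 7.8, 0.5 mM EDTA, 0.1 mg/ml BSA, 1 mM TCEP, 0.01% Tween-20.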
Coupling enz: coupling enzyme interference in Giardia aldolase counter-screen; coupling enzyme system counterscreen, AmpLite Red fluorescence; activity change, negative = inhibition, % at 58.2 µM, hits read low; 0.67% of 290,000 active; in the data active means activity change below about -30%
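Compounds tested against the coupling enzymes alone at 57.5 uM final; readout was AmpLite Red fluorescence (525/598 nm) after 20 min at RT.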
rTrxR1 inhibitor: rat TrxR1 inhibition | O89049 | recombinant rTrxR1, NADPH fluorescence consumption, selenite substrate | Potency, µM (highest dose often 114 µM), for the others: at the highest dose activity change, negative = inhibition, actives largely listed as inhibitors | 1% of 390,000 active | AID 588453; further: potency means the concentration at half of the fitted maximal effect; nearly all actives have a fitted effect of over 65% in size
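Rat TrxR1 (90 nM in the dispensed reagent) was pre-reduced with 400 uM NADPH for 5 min at room temperature, then incubated with compound for 15 min. After 400 uM selenite was added, NADPH fluorescence (Ex 340/Em 450 nm) was followed for 8 min.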
GALK inhibitor: inhibitors of human galactokinase; P51570; AID 1868; 0.007% of 270,000 active; Potency, µM (top dose mostly 57.5 µM), for the others: at the top dose activity change, negative = inhibition, hits mostly inhibitors; Purified GALK, Kinase-Glo residual ATP luminescence; further: potency means the concentration at half of the fitted maximal effect
Target sequence (P51570 whole entry, looked up): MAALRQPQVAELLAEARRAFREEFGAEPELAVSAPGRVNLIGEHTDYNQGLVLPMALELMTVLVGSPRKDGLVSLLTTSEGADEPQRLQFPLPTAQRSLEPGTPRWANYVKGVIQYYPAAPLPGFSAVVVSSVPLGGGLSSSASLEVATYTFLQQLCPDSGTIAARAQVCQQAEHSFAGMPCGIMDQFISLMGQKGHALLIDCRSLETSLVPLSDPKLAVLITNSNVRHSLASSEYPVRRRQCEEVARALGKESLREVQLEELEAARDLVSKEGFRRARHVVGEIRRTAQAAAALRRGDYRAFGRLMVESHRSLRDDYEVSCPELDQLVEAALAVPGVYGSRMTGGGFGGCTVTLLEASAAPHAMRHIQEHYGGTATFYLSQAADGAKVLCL
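The enzyme phosphorylates galactose (100 uM) using ATP (35 uM); inhibition is detected as higher residual ATP, quantified by bioluminescence after 1 h reaction at room temperature, pH 8.0.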
Numbers without * were called inactive; ? = inconclusive; / = not tested or not shown; [ ] = dose if it differs, or a comment. Unless noted, the call rests on the fitted dose curve; in most records, active means well fitted curve in the direction sought with a large enough effect; inconclusive means small, poorly fitted or top-dose-only effect, or another doubt; inactive means no such curve, though single readings can be large; an effect the other way counts as inactive or inconclusive. On the % scale 0 is the no-effect control and ±100 the full control effect.

SMILES | TrxR1 substrate | USP1 inh | Coupling enz | rTrxR1 inhibitor | GALK inhibitor
O=C1C=C(Nc2ccc(F)cc2)c2ccccc2C1=O | -20% | 25µM* | / | -19% | /
O=C(c1ccc(Cl)cc1)C(CN1CCCCC1)c1ccccc1 (stereo not given) | 4% | ? | 1 | 25µM* | 3%
COc1cc(CN2CCCC(C(=O)c3ccc4c5c(cccc35)CC4)C2)cc(OC)c1O (stereo not given) | 10% | -12% | -39* | -12% | 12%
CN(C)c1ccc2nc3ccc(=O)cc-3sc2c1 | / | -26% | / | / | /
CC(=O)N1CCc2cc(C(=O)CN3CCC(C)CC3)ccc21 | -6%[57.1 µM] | -19% | 1 | ? | 2%
Cc1cccc(-c2c3c(=O)n(C)c(=O)n(C)c3cn2-c2ccccc2O)c1 | -2% | -18% | -39* | -3% | 1%
COC1=C(Nc2ccccc2)C(=O)c2ccccc2C1=O | 3%[57.1 µM] | ? | -33* | 13%[57.1 µM] | 3%
CC(C(=O)Nc1cccnc1)N1C(=O)c2ccccc2C1=O (stereo not given) | 8% | -9% | 0 | 20% | 0%
COc1cccc(C2C(C#N)=C(N)Oc3cc(C)n(Cc4ccco4)c(=O)c32)c1 (stereo not given) | 0% | -10% | 0 | ? | 1%
O=C(CNC(=O)C1CCCCC1)OCC(=O)c1ccc(-c2ccccc2)cc1 | 9%[0.0914 µM] | / | / | 18%[0.0914 µM] | /
O=C(Nc1ccccc1Br)c1cnn2c1NC(=C1CC1)C=C2C(F)F | 7% | / | / | 14% | /
COc1cc(CNc2ccc(N3CCCC3)cc2)ccc1OCc1ccccc1 | -8% | ? | -20 | ? | -6%
CN(C)c1ccc(-c2ccc(CCO)cc2)cc1 | 10% | / | / | 1% | /
CC(=O)NC(Nc1c(C)n(C)n(-c2ccccc2)c1=O)C(Cl)(Cl)Cl (stereo not given) | 1% | -23% | 2 | 56µM* | 14%
O=C(NCCO)Nc1ccc2nc(-c3ccco3)c(-c3ccco3)nc2c1 | / | / | -36* | / | 2%
COc1ccc(NC(=O)Cc2ccc(Cl)c(Cl)c2)cn1 | -9% | 9% | 0 | 16%[57.1 µM] | -4%
CCCCn1c(=O)[nH]c(=O)c2c1nc(-c1ccsc1)n2Cc1ccccc1 | 5%[57.1 µM] | -17% | -1 | 33%[57.1 µM] | -7%
O=C1OC(c2ccc(Cl)cc2)=C/C1=C/c1cccnc1 | -4% | -2% | -1 | 4% | 1%
Cc1ccc(/C=C/C(=O)Nc2nccs2)o1 | -3% | -18% | -20 | 45µM* | 0%
NNC(=O)CN1C(c2ccccc2Br)=Nc2ccc(Br)cc2C1c1ccccc1 (stereo not given) | -11% | -25% | -38* | -12% | -1%
O=c1cnc2cncnc2n1Cc1ccc(F)cc1 | / | / | 2 | / | /
Nc1ccc(/C=C/c2cccc3cccnc23)cc1 | -6% | / | / | 10% | /
CCc1ccc(C(C)NC(=S)NC2CCCCC2)cc1 (stereo not given) | -1% | -22% | 5 | 15% | 0%
CC(=O)CC1OC(=O)C(Br)=C1NCc1ccccc1 (stereo not given) | 3% | -21% | 2 | 14µM* | -2%
CC(=O)Nc1ccc(/C=C2\C=Cc3ccccc32)cc1 | -3% | / | / | ? | /
SMILES | TrxR1 substrate | USP1 inh | Coupling enz | rTrxR1 inhibitor | GALK inhibitor
O=C1[C@H](Cc2ccccc2)NC/C=C\C[C@@H](c2ccc(Cl)cc2)N1Cc1ccccc1 | -2% | / | / | -3% | /
O=Cc1cc2ccccc2cc1O | 5% | / | / | 26% | /
Cc1cc2ccccn2c1C(=O)c1ccc([N+](=O)[O-])cc1[N+](=O)[O-] | -1%[57.1 µM] | -10% | -3 | 3.2µM* | 7%
Cc1ccccc1N1C(=O)c2sc3nc4c(c(=O)n3c2C1=O)CCC4 | -9% | -11% | -4 | 8.9µM* | 0%
Cc1cc(C)c(C#N)c(N2CCN(Cc3ccccc3)CC2)n1 | 0% | -1% | 0 | 16% | -3%
CCOc1ccccc1NC(=O)c1nc(S(=O)(=O)Cc2ccccc2F)ncc1Cl | 10% | / | / | ? | /
O=C(O)c1ccccc1S(=O)(=O)Cc1ccccc1 | 13% | -6% | 0 | 20% | 0%
CN[C@@H](CCCN=C(N)N)C(=O)N[C@@H](CCCCN)C(=O)N1CCC[C@H]1C(=O)N[C@@H](Cc1c[nH]c2ccccc12)C(=O)N[C@H](C(=O)N[C@H](CC(C)C)C(=O)O)C(C)(C)C | / | / | 0 | / | /
CC1(C)C(=O)C=CC(=O)C(C)(C)C(=O)C=CC(=O)C(C)(C)C2=CC=C(O2)C(C)(C)C(=O)C=CC1=O | -8% | -23% | / | 16µM* | /
CCN1CCOC(=O)C1CC(=O)Nc1cc(C)cc(C)c1 (stereo not given) | -4% | -4% | / | 11µM* | /
CN1CCN(c2cc(=O)n(Cc3ccc(F)cc3)c(=O)[nH]2)CC1 | 1%[57.1 µM] | -12% | 2 | 14µM* | 1%
COc1ccc2cc3cc(C(=O)NCCCN4CCC(C)CC4)oc3nc2c1 | 700% | -9% | / | 50µM* | 0%
O=C1C=CC(=O)N1 | 6% | -22% | / | 2µM* | /
CCCN1CCc2c(sc(NC(=O)CCS(=O)(=O)c3ccccc3)c2C(=O)OC)C1 | 0% | -24% | / | 50µM* | -2%
CN(C)CCNc1oc(COc2cccc(Cl)c2)nc1C#N | 0% | -6% | -2 | ? | 3%
Cc1ccc(NC2=C/C(=N/S(=O)(=O)c3cccs3)c3ccccc3C2=O)cc1C | -2% | -7% | -26 | 12% | 2%
Cc1cnc2c3c(cc(Cl)c2c1)-c1ccccc1S(=O)(=O)N3 | 8% | / | / | 32µM* | /
O=C(c1ccc2c(c1)OCO2)[C@@H]1[C@@H]2C(=O)N(C3CCCCC3)C(=O)[C@@H]2C2c3ccccc3C=CN21 (stereo not given in full) | -2% | ? | -36* | 6% | 2%
Cc1ccc(CNC(=O)CSc2ccsc2[N+](=O)[O-])cc1 | -11% | -12% | 1 | 50µM* | 6%
O=C1N/C(=C/c2ccc(N3CCOCC3)cc2)C(=O)N1Cc1ccc(F)cc1 | -1% | -9% | 2 | 3% | -5%
CC(C)(C)OC(=O)N1CCN(c2nc(-c3cccs3)nc3ccccc23)CC1 | -6% | / | / | -8% | /
CO/S(=N\S(=O)(=O)c1ccc(Cl)cc1)c1ccc([N+](=O)[O-])cc1 (stereo not given) | 1%[57.1 µM] | / | / | -2%[57.1 µM] | /
CCCCC1=CC2=C(c3ccco3)C(=O)C(C)(OC(=O)c3ccc(OC)cc3)C(=O)C2=CN1CC(C)C (stereo not given) | 4% | -34% | -22 | 45µM* | -1%
CC(C)([CH2][Sn]([CH2]C(C)(C)c1ccccc1)([CH2]C(C)(C)c1ccccc1)[O][Sn]([CH2]C(C)(C)c1ccccc1)([CH2]C(C)(C)c1ccccc1)[CH2]C(C)(C)c1ccccc1)c1ccccc1 | / | / | 1 | / | /
O=C(Nc1ccc2nc(-c3ccco3)c(-c3ccco3)nc2c1)N1CCN(c2ccccn2)CC1 | -12% | -15% | -41* | 1.4µM* | -1%

Assay outcomes deposited in PubChem by National Center for Advancing Translational Sciences (NCATS).
